This is one part of a sample in which hits are shown more often than they occur.
KDM5B inhibitor – Primary screen for KDM5B Histone Demethylases FDH-coupled qHTS; KDM5B demethylase, FDH-coupled NADH fluorescence (FDH is formaldehyde dehydrogenase); Potency, µM (doses to about 57.7 µM), hits mostly inhibitors; 220,000 tested, 2.6% active; AID 1347165, 2019; active means well fitted inhibition curve with a large enough effect; further: nearly all actives have a fitted effect of over 70% in size
Target sequence (Q9UGL1 whole entry, looked up): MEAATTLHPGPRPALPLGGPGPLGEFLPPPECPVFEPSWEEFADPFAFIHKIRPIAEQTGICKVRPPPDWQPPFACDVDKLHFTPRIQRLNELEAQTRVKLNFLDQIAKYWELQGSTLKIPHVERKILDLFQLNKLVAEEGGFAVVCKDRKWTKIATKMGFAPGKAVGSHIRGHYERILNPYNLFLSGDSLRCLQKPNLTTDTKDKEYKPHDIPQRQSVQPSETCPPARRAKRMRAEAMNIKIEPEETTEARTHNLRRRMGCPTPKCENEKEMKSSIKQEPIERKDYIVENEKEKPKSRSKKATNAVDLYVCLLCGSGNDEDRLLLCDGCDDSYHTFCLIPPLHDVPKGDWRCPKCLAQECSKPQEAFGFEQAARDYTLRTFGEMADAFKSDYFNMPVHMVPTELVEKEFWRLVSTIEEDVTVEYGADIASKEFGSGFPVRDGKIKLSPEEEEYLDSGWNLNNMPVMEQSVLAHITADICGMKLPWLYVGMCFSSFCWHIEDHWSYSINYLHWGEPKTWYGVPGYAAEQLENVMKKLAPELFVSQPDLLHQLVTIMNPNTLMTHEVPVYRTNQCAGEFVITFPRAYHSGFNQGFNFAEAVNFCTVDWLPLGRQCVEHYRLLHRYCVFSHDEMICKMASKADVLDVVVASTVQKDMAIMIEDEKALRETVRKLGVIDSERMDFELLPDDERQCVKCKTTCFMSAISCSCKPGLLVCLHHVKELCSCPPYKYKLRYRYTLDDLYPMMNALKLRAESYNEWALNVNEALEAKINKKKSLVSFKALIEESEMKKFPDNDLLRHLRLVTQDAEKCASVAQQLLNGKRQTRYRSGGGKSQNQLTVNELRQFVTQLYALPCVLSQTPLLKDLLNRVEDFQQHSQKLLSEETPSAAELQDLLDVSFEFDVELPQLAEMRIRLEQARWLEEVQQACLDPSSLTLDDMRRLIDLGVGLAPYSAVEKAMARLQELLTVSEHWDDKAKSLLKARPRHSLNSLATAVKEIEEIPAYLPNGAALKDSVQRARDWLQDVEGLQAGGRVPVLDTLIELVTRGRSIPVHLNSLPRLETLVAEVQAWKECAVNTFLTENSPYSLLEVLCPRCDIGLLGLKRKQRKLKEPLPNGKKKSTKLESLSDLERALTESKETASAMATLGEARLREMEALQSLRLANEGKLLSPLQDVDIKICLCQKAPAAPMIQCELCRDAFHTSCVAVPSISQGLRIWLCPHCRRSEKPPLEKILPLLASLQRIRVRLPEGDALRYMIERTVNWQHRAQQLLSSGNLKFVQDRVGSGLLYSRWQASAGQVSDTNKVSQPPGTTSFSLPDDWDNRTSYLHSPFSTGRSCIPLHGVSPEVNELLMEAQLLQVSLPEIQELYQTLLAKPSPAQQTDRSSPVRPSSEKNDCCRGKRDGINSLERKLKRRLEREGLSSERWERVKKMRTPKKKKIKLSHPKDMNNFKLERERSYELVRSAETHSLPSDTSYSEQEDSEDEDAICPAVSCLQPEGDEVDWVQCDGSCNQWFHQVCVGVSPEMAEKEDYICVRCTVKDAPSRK
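Coupled FDH/NAD⁺ fluorescence readout. KDM5BΔAP 200 nM final; compound titration, 10 min RT preincubation; substrate mix 12.5 µM H3K4me3, 25 µM 2-OG, 50 µM Fe(II), 100 µM ascorbate, 0.25 mM NAD⁺, 0.25 U/mL FDH; ΔRFU over 30 min.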
Hits are given with their value.

What do the screens show for `COc1cccc(-c2[nH]nc3c2C(c2ccccc2F)C(C#N)=C(N)O3)c1` (centres undefined)?
KDM5B inhibitor: inactive

Results for NC(=O)c1cn(CC(=O)NCCc2cccc3ccccc23)c2ccccc12 ?
KDM5B inhibitor: inactive

What do the screens show for `CC(OC(=O)C12CC3CC(CC(Cl)(C3)C1)C2)C(=O)c1c[nH]c2ccccc12` (centres undefined)?
KDM5B inhibitor: inactive

What do the screens show for `CC1(COc2ccccc2)COc2ccc(C(=O)NCc3cccnc3)cc2N1` (centres undefined)?
KDM5B inhibitor: 35µM

Results for O=C(CCC[C@@H]1[C@H]2CCCN3CCC[C@@H](CN1Cc1ccccc1)[C@@H]23)Nc1cccnc1 ?
KDM5B inhibitor: inactive

Results for Cn1cc(-c2ccccc2)cc1C(=O)NCc1cccs1 ?
KDM5B inhibitor: inactive

Results for Cc1cc(C[C@@H]2COC[C@@H]2NC(=O)CCn2cnc3ccccc32)on1 ?
KDM5B inhibitor: inactive

Results for O=C(NC1CCN(Cc2ccccc2)CC1)c1cccc(Br)c1 ?
KDM5B inhibitor: inactive

How did O=C(NCC(F)F)c1nc2sccn2c1Br do in these assays?
KDM5B inhibitor: inactive

How did O=C1CCN(C(=O)[C@@H]2CCCN2S(=O)(=O)c2cccc3cccnc23)CCCCCCN1 do in these assays?
KDM5B inhibitor: inactive

What do the screens show for `N#Cc1ccc(CN2CCC(N3CCOC3=O)CC2)cc1`?
KDM5B inhibitor: inactive

Results for Cc1ccc(NC(=O)C2=Cc3cc(Cl)ccc3OC=C2)cc1 ?
KDM5B inhibitor: inactive

How did COc1ccc(NC(=O)c2ccc3c(c2)CCC3)cc1 do in these assays?
KDM5B inhibitor: inactive

What do the screens show for `COc1ccc2c(c1)OCC(CNC(=O)c1cnn3ccccc13)C2` (centres undefined)?
KDM5B inhibitor: 25.1µM

Results for Cc1cccc2sc(NC(=O)NC3CC(=O)N(c4ccc5c(c4)OCCO5)C3)nc12 (centres undefined) ?
KDM5B inhibitor: inactive

How did O=C(c1cc(=O)c2ccccc2o1)N1CCC(CCN2CCCCC2)CC1 do in these assays?
KDM5B inhibitor: inactive

How did CCN(C(=O)CN(C)C(c1cccc(F)c1)c1ccccn1)C1CC1 (centres undefined) do in these assays?
KDM5B inhibitor: inactive

Results for Cc1cc(Cl)ccc1S(=O)(=O)N1CCCC(Cn2c(C)nc3cccnc32)C1 (centres undefined) ?
KDM5B inhibitor: inactive

Results for COCCNc1cc(-c2noc([C@@H]3CCCN3C3CCN(C(C)=O)CC3)n2)ccn1 ?
KDM5B inhibitor: 39.8µM

What do the screens show for `Cc1ccccc1C(=O)OCC(=O)Nc1cc(F)cc(F)c1`?
KDM5B inhibitor: inactive

How did O=C(NC1CCCN(c2nc3ncccc3o2)C1)c1cccc(Cl)c1 (centres undefined) do in these assays?
KDM5B inhibitor: inactive

What do the screens show for `Cc1nn(-c2ccccc2)nc1C(=O)N[C@H](C)c1onc(C)c1C(=O)O`?
KDM5B inhibitor: 32µM

How did Cc1cc(C)c(/C=N/NC(=O)C(c2ccccc2)c2ccccc2)c(C)c1 do in these assays?
KDM5B inhibitor: inactive

How did O=C(NCCc1nc(Cc2ccccc2)no1)C1CNCCO1 (centres undefined) do in these assays?
KDM5B inhibitor: inactive

How did CC(C)CNC(=O)Cc1ccc2c(c1)CCCC2 do in these assays?
KDM5B inhibitor: inactive

Results for COCCN1Cc2ccc(Nc3ccc(OC)cc3)nc2C(C)(C(=O)NC2COC2)C1 (centres undefined) ?
KDM5B inhibitor: inactive

Results for O=C(c1ccn(C(F)F)n1)N1CCCC(c2ccccc2)(c2ccccc2)C1 ?
KDM5B inhibitor: inactive

How did Cc1ccc(C2=NC3(CCN(C(=O)COc4ccccc4)CC3)ON2)cc1 do in these assays?
KDM5B inhibitor: inactive

How did COCCNC(=O)[C@H]1C[C@H](Oc2ccccc2)CN1C(=O)c1cccc(OC)c1 do in these assays?
KDM5B inhibitor: inactive

Results for COc1ccc(OC)c([S+](=O)([O-])c2nnn3c2nc(N2CCC(F)CC2)c2ccccc23)c1 ?
KDM5B inhibitor: 50µM

Results for COc1cccc(-c2ncc3c(n2)OCCN(c2ccccc2)C3=O)c1OC ?
KDM5B inhibitor: inactive

How did CN(C)C(=O)c1ccnc(-c2nnc3ccc(N(C)Cc4ccccc4)nn23)c1 do in these assays?
KDM5B inhibitor: inactive

What do the screens show for `CC1(C(=O)NCCc2ccccn2)CCc2cnc(NCc3ccccc3)nc21` (centres undefined)?
KDM5B inhibitor: 32µM

How did CCc1nc2c(=O)n(CC(=O)NC(C)c3ccccc3)nc(C)c2s1 (centres undefined) do in these assays?
KDM5B inhibitor: inactive

How did COc1cc(NC(=O)NC(C)c2ccc(Cl)cc2Cl)cc(OC)c1OC (centres undefined) do in these assays?
KDM5B inhibitor: inactive

Results for O=C(Nc1nc(C23CC4CC(CC(C4)C2)C3)cs1)c1ccncc1 ?
KDM5B inhibitor: inactive

What do the screens show for `COCCN1C(=O)CS(=O)(=O)C12CCN(C(=O)COc1cccc(C)c1)CC2`?
KDM5B inhibitor: inactive

What do the screens show for `Cc1ccc(C2=NN(C(=O)Cn3nnc(-c4ccccc4C)n3)C(c3ccco3)C2)cc1` (centres undefined)?
KDM5B inhibitor: inactive

Results for Cc1ccc(O[C@H]2COCC[C@H]2NC(=O)CCc2nc3ccccc3[nH]2)cn1 ?
KDM5B inhibitor: inactive

Results for O=C1CC(c2noc(-c3ccccc3F)n2)CN1C1CCCCC1 (centres undefined) ?
KDM5B inhibitor: inactive

Results for CC(=O)N1Cc2ccccc2CC2(CCN(Cc3ccccc3)C2)C1 (centres undefined) ?
KDM5B inhibitor: inactive

Results for Cc1ccc(Cl)cc1Nc1ncncc1-c1nc(-c2ccccc2)no1 ?
KDM5B inhibitor: 25µM

How did O=C(c1cccc2[nH]ccc12)N1CCC(c2noc(C3CC3)n2)C1 (centres undefined) do in these assays?
KDM5B inhibitor: 22.4µM

How did CCOc1ccc(C(=O)N[C@H]2C[C@@H]3OCC[C@H]23)cc1OCC do in these assays?
KDM5B inhibitor: inactive

How did O=C(Cc1ccc(F)cc1)N1CCCCC12Cc1ccccc1NC2=O (centres undefined) do in these assays?
KDM5B inhibitor: inactive

How did O=C(Nc1ccccc1Br)c1cc2ccc(O)cc2oc1=O do in these assays?
KDM5B inhibitor: inactive

What do the screens show for `Cc1cccc(C)c1NC(=O)CN1CCN(C(=O)CN(C)Cc2cnn(-c3ccccc3)c2)CC1`?
KDM5B inhibitor: inactive

How did N#Cc1ccccc1OCc1ccc(-c2ccccc2C#N)cc1 do in these assays?
KDM5B inhibitor: inactive

What do the screens show for `COc1ccc(Nc2cnc3ccc(N(C)Cc4cccnc4)nn23)cc1OC`?
KDM5B inhibitor: inactive

How did COc1ccccc1N1CCN([C@H]2[C@@H]3OC[C@@H](O3)[C@@H](N(CC3CC3)CC3CC3)[C@@H]2O)CC1 do in these assays?
KDM5B inhibitor: inactive

How did Cc1cc(Cn2cc3c4c(cccc42)[C@H](CC(C)C)N[C@H](C(=O)NCCN2CCOCC2)C3)no1 do in these assays?
KDM5B inhibitor: inactive

What do the screens show for `COc1ccc(CN2CCc3nc(C(C)C)nc(-c4ccc(O)cc4)c3CC2)cc1`?
KDM5B inhibitor: inactive

What do the screens show for `COc1ccc(CCNC(=O)CN(c2ccc(F)c(Cl)c2)S(C)(=O)=O)cc1OC`?
KDM5B inhibitor: inactive

Results for CN1CCCN(C(=O)CCC[C@@H]2[C@H]3CCCN4CCC[C@@H](CN2C)[C@@H]34)CC1 ?
KDM5B inhibitor: inactive

Results for COc1ccc(-c2ncc3c(n2)OCCN(c2ccccc2)C3=O)cc1F ?
KDM5B inhibitor: 28µM

How did COCCN1Cc2nc(Nc3ccc(C(F)(F)F)cc3)ccc2OCC1=O do in these assays?
KDM5B inhibitor: 25µM

What do the screens show for `O=C(CCC1CCCC1)N1CCc2c([nH]c3ccccc23)C1c1ccc(F)cc1` (centres undefined)?
KDM5B inhibitor: inactive

Compound activity from PubChem.
